# Assay results taken from PubChem BioAssay (NCATS).
# Records with an inconclusive call do not appear. A call without a number means that no potency is given here. Activity calls are given as the source filed them. Calls come from the whole dose curve; as a rule, active = well fitted cell-killing curve with a large enough effect; inconclusive = small, poorly fitted or top-dose-only effect; inactive = no such curve, though single readings can be large or run the other way. Where a SMILES comes first, the peptide text is derived from it. Bridges are numbered along the chain shown (N, C = ends). [ ]: non-standard residue; d: D form. hArg = N=C(N)NCCCC[C@H](N)C(=O)O; Mpa = O=C(O)CCS
# Experiment: qHTS of pediatric cancer cell lines to identify multiple opportunities for drug repurposing: Primary screen for NB1643 cells (AID 1347099); note: nearly all actives have a fitted effect of over 50% in size
# Settings: NB1643 neuroblastoma viability, CellTiter-Glo luminescence, 48 h; series mostly up to 46 µM
# Source text: Drug repurposing or repositioning has been offered as a strategy for drug development in oncology programs. This approach has special potential for childhood cancers and other rare or orphan diseases, where the expected return on new drug development has been a disincentive to pharmaceuticals. […] In this project we exploit the poly-pharmacology of drugs to discover new indications via phenotypic screening of a panel of 19 well-characterized cell lines derived from solid tumors seen in children and adolescents. The goal is to identify approved drugs with previously unrecognized anticancer properties that has the potential to reveal new mechanisms and biological processes involved in carcinogenesis or drug resistance. We employed a titration-based paradigm (quantitative high-throughput screening or qHTS), where all compounds were tested at multiple concentrations for their effect on cell viability. Concentration-response curves (CRCs) were derived directly from the primary screen, and both potency and efficacy values were used to identify compounds with robust bioactivity profiles. We screened the NIH Chemical Genomics Center (NCGC) Pharmaceutical Collection (NPC) and Mechanism Interrogation Plate (MIPE) small molecule collections of approved and investigational compounds against these cell lines; and measured metabolically active cells after 48 hours of compound treatment as a proxy for cell viability. […] Assay Submitter: Nathalia J. Martinez, National Center for Advancing Translational Sciences, National Institutes of Health, Rockville, MD, USA; email: natalia.martinez@nih.gov Shen, M et al. Quantitative high-throughput phenotypic screening of pediatric cancer cell lines identifies multiple opportunities for drug repurposing. Oncotarget 2017 Dec 19;9(4):4758-4772. PMID 29435139.
# The cells were obtained from University of North Carolina (UNC), Pediatric Preclinical Testing Program (PPT), and Coriell Institute (CI). qHTS cell viability assay: Cells were assayed in growth media at a density of 500-1,000 cells/well. Five microliters of cells were dispensed into 1,536-well, white, solid-bottom, TC-treated plates (Greiner Bio One) using a multidrop dispenser and incubated at 37 degrees C, 5% CO2, under a humidified atmosphere for 5 hours. Twenty-three nanoliters of compounds and controls (neutral control DMSO or positive control bortezomib at final concentration of 2.3 µM) were subsequently transferred by Kalypsys pintool. For primary screens, the MIPE collection was tested at 11-point dilutions (final concentrations range from 0.78 nM to 46 µM) and the NPC collection at 8-point dilutions (final concentrations range from 0.59 nM to 46 µM). Compounds tested in follow-up screens were assayed at 11-point dilutions. Cells were incubated for 48 hours, followed by addition of 3 µL of CellTiter-Glo (Promega). After a 15 min incubation at room temperature, samples were analyzed for luminescence intensity using a ViewLux High-throughput CCD imager equipped with clear filters.
# Potency is the fitted concentration of half-maximal effect.
Compound,Potency,"activity change, negative = cytotoxic"
CC(=O)Nc1ccc(OCCOCCOc2ccc(NC(C)=O)cc2)cc1,inactive,
NC(=O)N[C@@H](CCC(=O)O)C(=O)O,inactive,
CCCCCC(C)N (stereo not given),inactive,
CC1CCc2cc(F)cc3c(=O)c(C(=O)O)cn1c23 (stereo not given),inactive,
COC(=O)c1ccc(O)cc1,inactive,
CN1CC(=O)NC1=N,inactive,
OC(CCN1CCCC1)(c1ccccc1)C1CCCCC1 (stereo not given),inactive,
COC(=O)c1ccccc1C(=O)c1ccc(OCCN2CCCCC2)cc1,inactive,
C[C@H]1COc2c(C3(N)CC3)c(F)cc3c(=O)c(C(=O)O)cn1c23,inactive,
CCc1nnc(NS(=O)(=O)c2ccc(N)cc2)s1,inactive,
COc1ccccc1OCC(O)CO (stereo not given),inactive,
Cc1cccc(C(=O)O)c1O,inactive,
C/C=C1\[C@H]2C=C(C)C[C@]1(N)c1ccc(=O)[nH]c1C2,inactive,
Cc1c(NC(C)C)c(=O)n(-c2ccccc2)n1C,inactive,
Cc1c(C)c2c(c(C)c1OC(=O)c1cccnc1)CC[C@@](C)(CCC[C@H](C)CCC[C@H](C)CCCC(C)C)O2,inactive,
O=c1[nH]c2cc(C(F)(F)F)c(N3CCOCC3)cc2n(CP(=O)(O)O)c1=O,inactive,
O=C(/C=C/c1ccc(O)c(O)c1)O[C@@H]1C[C@@](OC(=O)/C=C/c2ccc(O)c(O)c2)(C(=O)O)C[C@@H](O)[C@@H]1O,inactive,
CC1CC(OC(=O)c2ccccc2O)CC(C)(C)C1 (stereo not given),inactive,
C1CCN2C[C@@H]3C[C@@H](CN4CCCC[C@@H]34)[C@H]2C1,inactive,
CC(=O)NS(=O)(=O)c1ccc(N)cc1,inactive,

Compound,Potency,"activity change, negative = cytotoxic"
CC(=O)N[C@@H](CC(C)C)C(=O)O,inactive,
N[C@@H](Cc1ccc(O)cc1)C(=O)O,,17.5% [at 9.22 µM] (inactive)
CCOc1ccc(C(=O)OCCN(CC)CC)cc1,inactive,
Cc1ccccc1N=Nc1ccc(N=Nc2c(O)ccc3ccccc23)c(C)c1,inactive,
CCCCCCCC(=O)OCC(COC(=O)CCCCCCC)OC(=O)CCCCCCC,inactive,
CC(C(=O)O)c1ccc2c(c1)Cc1cccnc1O2 (stereo not given),inactive,
NC(=O)[C@@H]1CSSCCC(=O)N[C@@H](CCCCN=C(N)N)C(=O)NCC(=O)N[C@@H](CC(=O)O)C(=O)N[C@@H](Cc2c[nH]c3ccccc23)C(=O)N2CCC[C@H]2C(=O)N1 ([Mpa][hArg]GDWPC-NH2; disulfide 1-7),inactive,
O=C(O)Cc1ccc(CCNS(=O)(=O)c2ccc(Cl)cc2)cc1,inactive,
Cc1ccc(S(=O)(=O)NC(=O)NC2CCCCC2)cc1,inactive,
OCc1ccc(Cl)cc1Cl,inactive,
OCC(O)CS (stereo not given),inactive,
NS(=O)(=O)c1cc(C2(O)NC(=O)c3ccccc32)ccc1Cl (stereo not given),inactive,
O=C1C(c2[nH]c3ccccc3c2O)=Nc2ccccc21,inactive,
CC(C)C[C@@H](N)C(=O)O,1 nM (active),
O=C(CN1CCNCC1)NC1CCCCC1,inactive,
CN1C(=O)CC(c2ccccc2)C1=O (stereo not given),inactive,
CCCCOC(=O)c1ccc(N)cc1,inactive,
CC(=O)Oc1cccc(C)c1,inactive,
CCCNC(C)(C)COC(=O)c1ccccc1,inactive,
NS(=O)(=O)c1ccc(C(=O)O)cc1,inactive,
